For some assays here: Entries with a potency or affinity are not part of this list.
How the values were obtained:
Set-up in all cases: scale not given: direction of the effect not stated beside the values
[1] = target: Protein translocase subunit SecA (Escherichia coli (strain K12)) (UniProt P10408); assay: Assay to Identify E. coli SecA ATPase Inhibitors; assay type: functional; details: 30 µM
[2] = target: T1, Ubiquitin-activating enzyme e1, putative (Leishmania donovani (strain BPK282A1)) (UniProt E9BSI1); assay: Leishmania donovani Ubiquitin Activating Enzyme (LdE1); assay type: functional; details: 30 µM
T1 sequence (whole entry): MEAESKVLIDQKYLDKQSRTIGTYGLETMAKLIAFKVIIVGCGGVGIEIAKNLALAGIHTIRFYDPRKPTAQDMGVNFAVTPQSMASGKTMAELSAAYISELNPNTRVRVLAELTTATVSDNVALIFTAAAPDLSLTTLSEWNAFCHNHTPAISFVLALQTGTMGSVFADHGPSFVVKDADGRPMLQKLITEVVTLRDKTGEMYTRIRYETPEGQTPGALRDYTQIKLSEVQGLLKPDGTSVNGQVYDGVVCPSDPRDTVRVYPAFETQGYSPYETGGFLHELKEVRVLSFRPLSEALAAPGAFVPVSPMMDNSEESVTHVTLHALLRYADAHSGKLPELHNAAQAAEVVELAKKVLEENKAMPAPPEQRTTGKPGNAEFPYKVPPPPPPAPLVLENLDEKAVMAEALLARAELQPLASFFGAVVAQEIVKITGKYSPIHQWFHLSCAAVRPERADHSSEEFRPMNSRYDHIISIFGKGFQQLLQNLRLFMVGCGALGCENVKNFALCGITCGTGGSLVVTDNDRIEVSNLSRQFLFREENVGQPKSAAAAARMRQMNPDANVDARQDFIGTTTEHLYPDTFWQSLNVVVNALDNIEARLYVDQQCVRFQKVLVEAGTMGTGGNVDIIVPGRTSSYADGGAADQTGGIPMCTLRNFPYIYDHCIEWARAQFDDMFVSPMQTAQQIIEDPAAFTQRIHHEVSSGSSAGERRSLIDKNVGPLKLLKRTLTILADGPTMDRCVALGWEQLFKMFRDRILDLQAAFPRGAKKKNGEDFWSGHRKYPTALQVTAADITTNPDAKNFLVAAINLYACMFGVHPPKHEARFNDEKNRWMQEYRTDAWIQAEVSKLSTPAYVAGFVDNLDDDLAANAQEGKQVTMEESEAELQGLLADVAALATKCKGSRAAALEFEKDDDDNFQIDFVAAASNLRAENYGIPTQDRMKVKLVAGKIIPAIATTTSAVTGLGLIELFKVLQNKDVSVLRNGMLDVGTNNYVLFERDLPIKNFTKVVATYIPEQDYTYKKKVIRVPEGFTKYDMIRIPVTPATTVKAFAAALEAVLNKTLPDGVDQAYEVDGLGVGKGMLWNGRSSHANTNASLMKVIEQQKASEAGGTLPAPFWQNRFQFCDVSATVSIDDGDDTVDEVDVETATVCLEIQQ

[3] = target: AMP-activated protein kinase, AMPK (Homo sapiens) (UniProt P54646+O43741+P54619+Q9UGJ0+Q9Y478+Q13131+Q9UGI9); assay: AMP-dependent Kinase enzyme assay. An in vitro enzyme assay that detects ADP turnover that is directly proportional to AMPK activity. This uses naive AMPK that is activated during the assay with MK-8722; assay type: functional; details: 30 µM
[4] = target: Sialic acid-binding Ig-like lectin 9 (Homo sapiens) (UniProt Q9Y336); assay: Hs-Siglec9 ALPHAscreen SOP 20170721; details: 10 µM
Trypanosoma cruzi = assay: Trypanosoma cruzi phosphomannomutase and mannose-1-phosphate guanylyltransferase assay; assay type: functional; details: 10 µM
[5] = target: T2, Arginase-2, mitochondrial (Homo sapiens) (UniProt P78540); assay: in vitro enzyme assay to detect the production of urea directly proportional to the activity of Arginase II; assay type: functional; details: 33.3 µM; also: in the data most compounds retested in dose-response had high values
T2 sequence (whole entry): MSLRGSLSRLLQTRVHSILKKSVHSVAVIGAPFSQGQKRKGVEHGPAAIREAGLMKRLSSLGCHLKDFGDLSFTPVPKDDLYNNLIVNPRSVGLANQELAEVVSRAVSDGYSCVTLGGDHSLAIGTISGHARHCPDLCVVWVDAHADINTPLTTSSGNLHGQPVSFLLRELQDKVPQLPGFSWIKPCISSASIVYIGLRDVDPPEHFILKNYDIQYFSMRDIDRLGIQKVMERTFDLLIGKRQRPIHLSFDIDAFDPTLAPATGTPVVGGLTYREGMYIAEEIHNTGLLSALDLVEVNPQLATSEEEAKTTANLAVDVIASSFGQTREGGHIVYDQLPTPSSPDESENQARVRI

[6] = target: T3, Proteasome subunit beta (Trypanosoma cruzi) (UniProt O96673); assay: Trypanosoma cruzi proteasome chymotrypsin-like activity (TcProtChymo) assay.; also: in the data most compounds retested in dose-response had high values; assay type: functional; details: 9.37 µM
T3 sequence (whole entry): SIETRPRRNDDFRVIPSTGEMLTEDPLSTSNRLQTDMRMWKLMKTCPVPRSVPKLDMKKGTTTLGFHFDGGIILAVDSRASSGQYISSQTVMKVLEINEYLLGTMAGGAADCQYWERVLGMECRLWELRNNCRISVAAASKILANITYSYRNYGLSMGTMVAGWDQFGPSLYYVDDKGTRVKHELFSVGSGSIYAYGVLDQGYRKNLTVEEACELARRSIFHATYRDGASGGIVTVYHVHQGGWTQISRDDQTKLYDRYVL

Homo sapiens = species on record: Homo sapiens; assay: To identify inhibition of the IFN signalling (Jak-Stat) pathway via expression of an eGFP reporter gene under the control of an IFN-stimulated response element (ISRE) containing MxA promoter.; assay type: functional; details: 30 µM
[7] = target: T4, Tyrosyl-tRNA synthetase, putative (Trypanosoma cruzi (strain CL Brener)) (UniProt Q4DSP6); assay: Trypanosoma cruzi tyrosyl tRNA synthetase (TcYRS) _High Tyrosine SOP; assay type: functional; details: 30 µM; also: in the data most compounds retested in dose-response had high values
T4 sequence (whole entry): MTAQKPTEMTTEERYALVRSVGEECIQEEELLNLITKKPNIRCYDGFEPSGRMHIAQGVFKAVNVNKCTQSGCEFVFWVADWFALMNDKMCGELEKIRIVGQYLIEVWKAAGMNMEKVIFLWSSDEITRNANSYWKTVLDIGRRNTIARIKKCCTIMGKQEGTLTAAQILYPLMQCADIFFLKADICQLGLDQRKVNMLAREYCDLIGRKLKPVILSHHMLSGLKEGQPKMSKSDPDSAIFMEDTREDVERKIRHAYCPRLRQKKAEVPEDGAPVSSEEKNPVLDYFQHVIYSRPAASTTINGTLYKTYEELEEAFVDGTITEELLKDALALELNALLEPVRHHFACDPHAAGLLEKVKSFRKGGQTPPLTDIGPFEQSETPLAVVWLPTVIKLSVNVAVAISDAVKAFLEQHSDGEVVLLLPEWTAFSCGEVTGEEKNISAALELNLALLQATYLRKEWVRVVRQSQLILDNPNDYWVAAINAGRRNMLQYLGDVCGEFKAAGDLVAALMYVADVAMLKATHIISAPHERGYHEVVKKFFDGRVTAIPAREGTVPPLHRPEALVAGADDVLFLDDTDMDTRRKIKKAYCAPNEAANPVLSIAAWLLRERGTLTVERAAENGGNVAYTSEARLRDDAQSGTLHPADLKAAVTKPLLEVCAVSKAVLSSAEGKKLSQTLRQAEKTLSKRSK

[8] = target: T4, Tyrosyl-tRNA synthetase, putative (Trypanosoma cruzi (strain CL Brener)); assay: Trypanosoma cruzi tyrosyl tRNA synthetase (TcYRS) SOP; assay type: functional; details: 30 µM
[9] = target: Chromo domain-containing protein 1 (Saccharomyces cerevisiae (strain ATCC 204508 / S288c) (Baker's yeast)) (UniProt P32657); assay: ScCHD-1 Enzyme Inhibition Assay; assay type: functional; details: 30 µM; also: in the data most compounds retested in dose-response had high values
Sequence of Chromo domain-containing protein 1 (Saccharomyces cerevisiae (strain ATCC 204508 / S288c) (Baker's yeast)) (P32657 whole entry, the tested form may be a part): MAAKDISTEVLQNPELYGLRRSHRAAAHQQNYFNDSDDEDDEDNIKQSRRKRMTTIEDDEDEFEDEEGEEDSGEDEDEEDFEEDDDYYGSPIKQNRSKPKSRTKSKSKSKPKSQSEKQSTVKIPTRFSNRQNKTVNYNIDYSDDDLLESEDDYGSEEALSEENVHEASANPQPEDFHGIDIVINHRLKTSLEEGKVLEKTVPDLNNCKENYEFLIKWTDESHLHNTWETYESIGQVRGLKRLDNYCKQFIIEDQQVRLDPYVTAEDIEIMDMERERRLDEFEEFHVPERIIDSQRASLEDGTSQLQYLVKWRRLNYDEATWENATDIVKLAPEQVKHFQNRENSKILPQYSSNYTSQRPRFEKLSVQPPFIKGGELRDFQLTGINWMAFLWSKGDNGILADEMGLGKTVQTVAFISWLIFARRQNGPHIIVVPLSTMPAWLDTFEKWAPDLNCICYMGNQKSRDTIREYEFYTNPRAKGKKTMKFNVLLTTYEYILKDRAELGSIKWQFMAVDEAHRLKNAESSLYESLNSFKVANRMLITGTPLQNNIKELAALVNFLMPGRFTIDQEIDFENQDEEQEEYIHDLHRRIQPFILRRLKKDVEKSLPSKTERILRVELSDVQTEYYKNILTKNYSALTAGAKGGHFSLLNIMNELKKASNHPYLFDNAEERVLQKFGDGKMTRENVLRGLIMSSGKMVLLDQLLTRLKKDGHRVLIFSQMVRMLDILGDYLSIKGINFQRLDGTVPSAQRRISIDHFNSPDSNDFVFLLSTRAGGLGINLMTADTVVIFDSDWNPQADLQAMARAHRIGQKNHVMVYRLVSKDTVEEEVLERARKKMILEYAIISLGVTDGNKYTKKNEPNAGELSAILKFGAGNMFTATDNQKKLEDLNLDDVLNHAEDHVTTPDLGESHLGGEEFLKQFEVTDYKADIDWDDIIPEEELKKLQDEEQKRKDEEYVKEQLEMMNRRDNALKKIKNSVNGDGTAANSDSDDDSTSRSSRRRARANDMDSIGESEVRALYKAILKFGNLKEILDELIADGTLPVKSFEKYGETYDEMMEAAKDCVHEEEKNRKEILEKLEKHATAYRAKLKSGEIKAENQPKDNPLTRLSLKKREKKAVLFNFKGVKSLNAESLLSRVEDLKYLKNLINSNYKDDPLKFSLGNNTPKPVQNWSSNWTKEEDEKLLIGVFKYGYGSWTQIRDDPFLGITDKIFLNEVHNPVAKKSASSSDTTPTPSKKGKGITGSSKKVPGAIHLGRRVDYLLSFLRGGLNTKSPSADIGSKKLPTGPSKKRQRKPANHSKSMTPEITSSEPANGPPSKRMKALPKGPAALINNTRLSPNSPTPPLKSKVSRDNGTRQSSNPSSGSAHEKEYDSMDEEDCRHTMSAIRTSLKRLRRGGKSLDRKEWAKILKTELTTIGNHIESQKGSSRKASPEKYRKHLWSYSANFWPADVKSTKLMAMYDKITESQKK

Sequence of Sialic acid-binding Ig-like lectin 9 (Homo sapiens) (Q9Y336 whole entry): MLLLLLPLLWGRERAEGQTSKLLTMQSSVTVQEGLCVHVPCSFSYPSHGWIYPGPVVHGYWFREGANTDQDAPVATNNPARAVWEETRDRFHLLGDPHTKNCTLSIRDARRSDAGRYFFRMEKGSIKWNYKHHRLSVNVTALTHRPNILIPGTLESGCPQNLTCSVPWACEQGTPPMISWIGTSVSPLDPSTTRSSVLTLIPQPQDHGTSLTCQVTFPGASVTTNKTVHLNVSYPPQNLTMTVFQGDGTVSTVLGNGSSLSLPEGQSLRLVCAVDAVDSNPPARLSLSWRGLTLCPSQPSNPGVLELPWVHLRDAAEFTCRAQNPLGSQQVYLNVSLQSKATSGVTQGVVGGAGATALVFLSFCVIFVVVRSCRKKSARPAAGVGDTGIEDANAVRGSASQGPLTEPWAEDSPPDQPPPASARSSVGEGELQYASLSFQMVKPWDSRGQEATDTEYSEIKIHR
Sequence of Protein translocase subunit SecA (Escherichia coli (strain K12)) (P10408 whole entry): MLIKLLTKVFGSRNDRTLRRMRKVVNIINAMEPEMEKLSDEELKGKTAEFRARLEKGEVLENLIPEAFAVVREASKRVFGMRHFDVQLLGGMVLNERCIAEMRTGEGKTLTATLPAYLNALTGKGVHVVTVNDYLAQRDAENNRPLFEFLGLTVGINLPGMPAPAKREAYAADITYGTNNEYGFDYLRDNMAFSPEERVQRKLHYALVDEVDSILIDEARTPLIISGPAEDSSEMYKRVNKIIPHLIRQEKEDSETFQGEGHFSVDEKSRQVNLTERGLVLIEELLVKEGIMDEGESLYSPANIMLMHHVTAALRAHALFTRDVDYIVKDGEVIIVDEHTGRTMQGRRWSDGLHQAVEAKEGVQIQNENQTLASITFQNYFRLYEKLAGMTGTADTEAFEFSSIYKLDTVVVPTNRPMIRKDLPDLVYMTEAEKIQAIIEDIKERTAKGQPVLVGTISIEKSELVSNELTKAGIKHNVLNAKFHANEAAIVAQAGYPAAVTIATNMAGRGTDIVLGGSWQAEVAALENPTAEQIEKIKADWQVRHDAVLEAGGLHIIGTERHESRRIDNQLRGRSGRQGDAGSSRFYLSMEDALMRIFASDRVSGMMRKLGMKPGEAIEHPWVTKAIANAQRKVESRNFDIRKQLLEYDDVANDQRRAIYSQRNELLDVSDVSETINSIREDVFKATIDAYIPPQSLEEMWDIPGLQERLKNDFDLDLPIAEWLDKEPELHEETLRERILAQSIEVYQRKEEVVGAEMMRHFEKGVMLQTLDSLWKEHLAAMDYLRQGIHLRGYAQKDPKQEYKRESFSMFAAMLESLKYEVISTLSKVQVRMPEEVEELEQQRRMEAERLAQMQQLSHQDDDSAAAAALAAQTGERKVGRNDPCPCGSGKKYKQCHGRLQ

SMILES	Percent Effect [1] [%]	Percent Effect [2] [%]	Percent Effect [3] [%]	Percent Effect [4] [%]	Percent Effect (Trypanosoma cruzi) [%]	Percent Effect [5] [%]	Percent Effect [6] [%]	Percent Effect (Homo sapiens) [%]	Percent Effect [7] [%]	Percent Effect [8] [%]	Percent Effect [9] [%]
CC(C)c1cc(C(=O)N2CCN(Cc3ccsc3)CC2)n[nH]1	-2.94	13.5	-2.35	15	5.57	18.1	12.1	28	4.3	18.5	-3.72
Cn1cc(N2CCC3(CCN(S(=O)(=O)C4CC4)C3)C2=O)cn1 (configuration not stated)	-2.28	-2.67	0.251	0.236	2.32	-37.5	8.55	0.388	1.04	5	-4.63
Cc1ccoc1C(=O)NC1CCN(Cc2csc3c(F)cccc23)CC1	-4.82	-1.27	-4.47	-1.87	-0.308	-3.66	9.61	17.2	6.25	10.1	-13.8
Cc1ccc(CN2CCN(CC3CC3)[C@@H]3CS(=O)(=O)C[C@@H]32)cc1C	-7.02	5.33	-1.63	3.97	-7.11	2.08	15.5	2.7	-2.73	8.64	-5.38
CCCc1cc(C(=O)N(C)Cc2cnc3ccccc3n2)n(C)n1	-7.11	5.2	2.82	6.76	2.06	11	8.82	7.96	7.53	11.1	2.1
CCN(CC1CCOC1)C(=O)c1ccccc1NS(=O)(=O)CC (configuration not stated)	-5.12	7.89	-0.433	-1.92	1.03	-1.08	6.34	-2.41	7.39	18.5	-4.83
CC(C)CN1CCC(c2nc3c([nH]2)CC(C)(C)CNC3=O)C1 (configuration not stated)	3.37	8.11	-3.98	5.96	3.67	16.2	10.5	19.8	5.82	19.5	-2.21
CC(C)NC(=O)N1CCc2nc(C(=O)NCc3ccccc3)sc2CC1	-0.812	10.8	5.95	-6.63	-3.42	5.41	18.1	13.3	8.65	17.9	-3.29
COc1ccc(CNC(C)c2ccc3[nH]c(=O)[nH]c3c2)cc1 (configuration not stated)	0.617	-5.41	-4.65	13.3	1.23	-6.81	0.36	22.4	1.48	1.24	-9.21
CC(C)c1cc(NC(=O)c2ccc(NC3CC3)nc2)[nH]n1	-5.31	13	111	10.4	8.24	-6.05	11.5	-1.61	7.77	24.4	-8.09
Cc1ccc(C(=O)N2Cc3ccccc3C2)cc1N1CCNC1=O	-6.25	2.67	0.516	9.14	7.89	-3.12	16.2	-13.9	7.1	13.6	-6.92
CCSCCNC(=O)C(c1cccc(F)c1)N(C)C (configuration not stated)	-5.79	8.11	-0.968	-3.42	-4.44	-0.952	13.8	20.7	6.88	7.32	-3.55
Cc1cc(C)n(C2CCCN(C(=O)CCCNc3ncccn3)C2)n1 (configuration not stated)	-6.94	13.9	-2.21	-4.67	3.38	2.8	10.6	-0.293	4.17	20.2	-26.7
CCCC(C)CN1CCC(n2cc(C3CCCC3)nn2)CC1 (configuration not stated)	-5.89	13.3	-5.31	18.9	9.45	10.4	9.07	7.54	6.01	11.1	-4.05
CNC(=O)C1CCN(C(=O)CCn2cccn2)CC1	-7.35	13.5	2.1	7.36	-4.92	5.73	-1.44	19.3	-0.99	-1.22	6.84
Cc1nnc(NC(=O)NCc2ccc(N3CCN(C)CC3)nc2)s1	-5	15.8	-3.09	-1.76	-5.32	-0.36	13.6	3.4	5.42	18.5	-9.38
CCCNC(=O)N1CCC(Oc2cc(C)ccc2F)(C(=O)O)CC1	-2.42	9.72	-3.19	22.9	6.9	24.3	1.75	-5.25	-1.05	10.3	-1.57
CCCn1ccc(C(=O)N2CCC(C)CC2)n1	-3.61	10.4	1.17	5.81	0.295	-44.1	6.49	-8.22	8.6	18.5	-1.29
Cc1cc(C)n(CC2CCCN2C(=O)CCc2cscn2)n1 (configuration not stated)	-2.42	-5.26	7.92	-2.27	8.08	1.92	-4.51	-4.45	-0.49	0	1.57
N#Cc1ccc(CN2CCN(C(=O)c3cc(C4CC4)[nH]n3)CC2)cc1	-4.3	21.6	-5.26	14.7	4.74	-3.51	5.21	23.8	7.92	18.3	-4.6
CN(CC1(O)CCCN(c2ccccn2)C1)C(=O)Cc1ccsc1 (configuration not stated)	-5.09	4.05	12	3.61	-0.198	-1.62	-2.18	-8.8	6.45	9.09	3.9
O=C(O)C(c1ccc2c(c1)OCCO2)N1CCCCCC1 (configuration not stated)	-4.06	5.33	0.637	5.42	-0.682	4.69	17.1	-7.93	9.29	13.6	-1.28

From ChEMBL document CHEMBL3988442, “University of Dundee, Small-Polar-MMV Screening Library” (2021)
